“And” between values parts separate entries of the source, which are not always exact repeats. Equal entries are not always repeated. Hit rate of the full screen: of about 350,000 compounds, about 5,500 (1.6%) were called active.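 How the source made its calls: active means significant combined selectivity score with lowered wild-type GFP, culture density cut under 30%, mutant RFP and density less affected; inactive means any of these conditions unmet.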 Shown is part of a subset that was picked to be rich in actives. The source holds several records for some structures; these can differ, active in one and inactive in another.

The nature of this experiment: reduced GFP signal of wild-type E. coli, primary screen, bacterial rRNA inhibitor project, GFP/RFP fluorescence, OD600, single point (AID 720706). The conditions noted are these: E. coli WT GFP vs humanized-ribosome RFP mutants, 24 h; GFP signal change (wild-type ribosome): stronger effect = lower value, DMSO median 0, no signal -100; OD600 change: measured here: OD600 growth, DMSO median 0, no signal -100; RFP signal change: measured here: RFP humanized mutant strains, DMSO median 0, no signal -100, concentration not given here.
As for `C[C@@H]1CCCCO[C@@H](CN(C)S(=O)(=O)c2cccs2)[C@H](C)CN([C@H](C)CO)C(=O)c2cc(NC(=O)CCCN(C)C)ccc2O1`, the GFP signal change (wild-type ribosome) is 0.863% (inactive), the OD600 change is 4.81% and the RFP signal change is -0.962%.
Taken in the same sequence, the figures for `O=C(NNc1cc(Cl)cc(Cl)c1)c1c(F)cccc1Cl` were -4.44% (inactive), -4.42% and -0.438%.
Taken in the same sequence, the figures for `COc1ccc2c3c([nH]c2c1)[C@@H](CO)N(C(=O)CC1CC1)CC31CCN(Cc2cccnc2)CC1` were 1.59% (inactive), 3.97% and 3.46%.
As to `C[C@@H]1CN([C@@H](C)CO)C(=O)CCCn2nncc2CO[C@H]1CN(C)C(=O)Nc1ccc(C(F)(F)F)cc1`, the GFP signal change (wild-type ribosome) is -16.6% (active) and -54% (inactive); the OD600 change was -10.2% and -56.3%; the RFP signal change was 5.18% and -10.9%.
On to `O=S(=O)(c1ccccc1)N1CC[C@@H]2[C@H]1c1cc(C#Cc3cccc(F)c3)ccc1N[C@@H]2CO`, for which the GFP signal change (wild-type ribosome) is -1.75% (inactive), the OD600 change was found to be 20.2% and the RFP signal change was -0.35%.
The matching figures for `COc1cccc(C(=O)N2C[C@@H]3[C@H](c4ccccc42)[C@H](CO)N3Cc2ccccc2F)c1`: -8.84% (inactive), -21.6% and 1.94%.
The matching figures for `COc1cccc(C(NC(C)=O)c2nc(-c3cnc4ccccc4c3)cs2)c1` (centres undefined): 1.07% (inactive), 7.87% and -4.72%.
The matching figures for `CNC[C@H]1Oc2ccc(NC(=O)NC(C)C)cc2C(=O)N(C)C[C@@H]1C`: 4.42% (inactive), 7.25% and 0.095%.
Consider `CC(=O)N1C[C@@H]2C(c3ccccc3)[C@H](C1)N2Cc1ccc(F)cc1` (some centres undefined), for which the GFP signal change (wild-type ribosome) is -7.42% (inactive) and -0.918% (inactive); the OD600 change is -6.55% and 0.0005%; the RFP signal change was 2.17% and -0.988%.
Take `O=C(C[C@@H]1CC[C@H](NC(=O)C2CCC2)[C@@H](CO)O1)NC1CCCCC1`: the GFP signal change (wild-type ribosome) is 3% (inactive), the OD600 change is 3.16% and the RFP signal change was determined as -1.22%.
The matching figures for `CC12CCC(=O)C=C1CCC1C2C(O)CC2(C)C1CCC2(O)C(O)CO` (centres undefined): 8.19% (inactive), 4.56% and 4.01%.
`CC1CCCC(NC(=O)COC(=O)[C@@H]2CC(O)CN2S(=O)(=O)c2ccc3c(c2)OCCO3)C1C` (some centres undefined): the GFP signal change (wild-type ribosome) is -31.5% (active), the OD600 change was -14.6% and the RFP signal change was found to be -2.13%.
The matching figures for `COc1ccc(NC(=O)Nc2ccc3c(c2)C(=O)N([C@@H](C)CO)C[C@@H](C)[C@@H](CN(C)Cc2ccncc2)OCCCC[C@@H](C)O3)cc1`: -3.01% (inactive), -5.38% and 9.15%.
The matching figures for `COc1ccc(NC(=O)CN(Cc2ccccc2)S(C)(=O)=O)cc1OC`: 7.38% (inactive), 3.04% and 2.82%.
Regarding `COc1ccc(S(=O)(=O)N2CCCCCC2)cc1C(=O)N(C)Cc1cccc(OC)c1OC`, the GFP signal change (wild-type ribosome) is -11.5% (inactive), the OD600 change came out at -16.8% and the RFP signal change was 3.6%.
Turning to `C[C@@H]1CCCCO[C@H](CN(C)C(=O)Nc2ccccc2)[C@H](C)CN([C@@H](C)CO)C(=O)c2cc(N(C)C)ccc2O1`, the GFP signal change (wild-type ribosome) was -1.6% (inactive), the OD600 change was 2.72% and the RFP signal change was -1.91%.
Regarding `COc1cc(/C=N/NC(=S)Nc2cccnc2)cc(OC)c1O`, the GFP signal change (wild-type ribosome) is 1.59% (inactive), the OD600 change is 0.97% and the RFP signal change was found to be -1.01%.
`O=S(=O)(NCC[C@H]1CC[C@@H](NS(=O)(=O)c2ccccc2Cl)[C@@H](CO)O1)c1ccc(Cl)cc1`: the GFP signal change (wild-type ribosome) is -2.84% (inactive), the OD600 change was -5.01% and the RFP signal change turned out to be 0.345%.
Regarding `CC[C@H]1OC(=O)[C@H](C)[C@@H](O[C@H]2C[C@@](C)(OC)[C@@H](O)[C@H](C)O2)[C@H](C)[C@@H](O[C@@H]2O[C@H](C)C[C@H](N(C)C)[C@H]2O)[C@](C)(O)C[C@@H](C)[C@@H]2N[C@@H](COCCOC)O[C@H]([C@H]2C)[C@]1(C)O`, the GFP signal change (wild-type ribosome) was -22.6% (active), the OD600 change is -9.78% and the RFP signal change stood at 5.64%.
Consider `O=C(CCc1ccccc1F)N1CCN(c2ccccc2)CC1`, for which the GFP signal change (wild-type ribosome) was -5.11% (inactive), the OD600 change is -5.09% and the RFP signal change came to -0.63%.
Taken in the same sequence, the figures for `CC(C)(C)OC(=O)N1CCC(C(=O)Nc2cccc(C(=O)NCCc3ccccc3)c2)CC1` were 2.29% (inactive), 6.05% and 0.0785%.
Consider `Cc1cccc(CSc2nc3c(c(=O)n2C)SCC3)c1`, for which the GFP signal change (wild-type ribosome) is -33.5% (active), the OD600 change was -21% and the RFP signal change was -2.49%.
As for `CCC(=O)N[C@H]1CC[C@@H](CC(=O)NCC2CC2)O[C@@H]1CO`, the GFP signal change (wild-type ribosome) was 3.28% (inactive), the OD600 change was 7.08% and the RFP signal change was 3.11%.
Taken in the same sequence, the figures for `O=C(Nc1ccc(F)cc1)N1CCCC(c2nc3c(nnn3Cc3ccccc3Cl)c(=O)[nH]2)C1` (centres undefined) were 5.54% (inactive), 16.4% and 5.16%.
Taken in the same sequence, the figures for `CC(C)CNc1ncnc2c1cnn2Cc1ccc(Cl)cc1` were -36.1% (active), -17.1% and -0.858%.
For the compound `C[C@@H]1CCCCO[C@H](CN(C)C(=O)NC2CCCCC2)[C@@H](C)CN([C@H](C)CO)C(=O)c2cc(NC(=O)CCC(F)(F)F)ccc2O1`, the GFP signal change (wild-type ribosome) is -0.169% (inactive), the OD600 change is -3.94% and the RFP signal change is -2.49%.
The matching figures for `O=C(NCCS(=O)(=O)N1CCN(c2ccccc2F)CC1)c1ccc(Br)o1`: -32% (active), -25.8% and -5.03%.
Turning to `CNC(=O)C(NC(=O)c1ccccc1)=C(C)C`, the GFP signal change (wild-type ribosome) was 10.9% (inactive), the OD600 change was 9.13% and the RFP signal change is -0.414%.
Consider `O=C(c1cccc(F)c1)N1C[C@H]2[C@@H](c3ccccc31)[C@@H](CO)N2C(=O)Cc1ccccc1`, for which the GFP signal change (wild-type ribosome) was 2.22% (inactive), the OD600 change was 9.86% and the RFP signal change was found to be -2.34%.
The matching figures for `C[C@H]1CCCCO[C@@H](CN(C)Cc2ccncc2)[C@@H](C)CN([C@@H](C)CO)C(=O)c2cc(NC(=O)Nc3ccc(F)cc3)ccc2O1`: 1.44% (inactive), 2.48% and -0.987%.
Consider `C[C@@H]1CN([C@H](C)CO)C(=O)c2cc(NS(=O)(=O)c3ccccc3)ccc2O[C@H]1CN(C)S(=O)(=O)c1ccc(Cl)cc1`, for which the GFP signal change (wild-type ribosome) was -8.38% (inactive), the OD600 change is -11.5% and the RFP signal change was 2.44%.
The matching figures for `COc1ccc(CN2[C@H](CO)[C@@H]3c4ccccc4N(C(=O)C4CC4)C[C@@H]32)cc1`: -9.79% (inactive), -9.13% and -1.21%.
As to `CO[C@@H]1CN(C)C(=O)c2cc(NC(=O)C3CCCCC3)ccc2OC[C@@H](C)N(C(=O)Nc2ccc(C(F)(F)F)cc2)C[C@H]1C`, the GFP signal change (wild-type ribosome) was -0.109% (inactive) and 1.77% (inactive); the OD600 change is 2.19% and -2.79%; the RFP signal change was 2.17% and 2.36%.

Values taken from PubChem BioAssay AID720706 (Broad Institute, 2013).
